SMILES strings stand for the structures. Active and inactive are the calls of the source. The calls were made as follows: active = hit-call score of the fitted dose curve at least 0.9, where 1 is the maximum; inactive = score below 0.9.

The source of these data is PubChem BioAssay (EPA / NIEHS).

Test [1] is described as follows: ATG_PBREM_CIS: Attagene CIS-FACTORIAL HepG2 Assay for human Phenobarbital-responsive Enhancer Module (PBREM) (AID 2282955). The settings on record: HepG2 PBREM cis-reporter, Attagene multiplexed transcription; actives raise or lower the signal. Summed up: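 HepG2 cells transiently transfected with multiple cis-regulated reporter units measure endogenous transcription factor activity; 24 h compound exposure. Reporter mRNA quantified by RT-PCR, fluorescent labelling, HpaI digestion and capillary electrophoresis; bidirectional fit versus DMSO.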

For test [2], the target named is Paired box protein Pax-6 (Homo sapiens) (UniProt P26367). Description: ATG_Pax6_CIS: Attagene CIS-FACTORIAL HepG2 Assay for human Paired Box 6 (PAX6) (AID 2282956). Conditions: HepG2 CIS-FACTORIAL PAX6 reporter transcription, RNA readout; actives raise or lower the signal. Summed up: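 Multiplexed cis-reporter HepG2 system; 24 h treatment; reporter mRNA read by RT-PCR/CE fluorescence; bidirectional fit vs DMSO.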

Test [3] is described as follows: ATG_PXRE_CIS: Attagene CIS-FACTORIAL HepG2 Assay for human Pregnane X Receptor Element (PXRE) (AID 2282957). Conditions: HepG2 Attagene CIS-FACTORIAL PXRE reporter, mRNA; actives raise or lower the signal. Summed up:
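HepG2 cells transiently transfected with cis-element-driven multiplexed reporter units; after 24 h chemical exposure, reporter mRNA measured by RT-PCR, 6-FAM labelling, HpaI digestion and capillary electrophoresis. Bidirectional fitting relative to DMSO.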

A short description of test [4]: ATG_PPRE_CIS: Attagene CIS-FACTORIAL HepG2 Assay for human Peroxisome Proliferator-activated Response Element (PPRE) (AID 2282958). Conditions: HepG2 PPRE cis-element reporter, Attagene transcription factor profiling; actives raise or lower the signal. Summed up:
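HepG2 cells are transiently transfected with multiplexed cis-promoter reporter units to report endogenous PPAR activity. After 24 h dosing, reporter mRNA is read by RT-PCR and capillary electrophoresis. Fitting is bidirectional against DMSO.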

Test [5] can be described thus: ATG_RORE_CIS: Attagene CIS-FACTORIAL HepG2 Assay for human RAR-related Orphan Receptor Element (RORE) (AID 2282959). The settings on record: HepG2 Attagene cis-factorial RORE reporter, mRNA; actives raise or lower the signal. Summed up: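 HepG2 cells carrying transiently transfected cis-regulated reporter units; RORE-driven reporter mRNA quantified 24 h post-dosing by RT-PCR, 6-FAM primer extension, HpaI digestion and capillary electrophoresis. Bidirectional fit versus DMSO.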

Test [6] is described as follows: ATG_Sox_CIS: Attagene CIS-FACTORIAL HepG2 Assay for human SRY-box transcription factor (SOX) (AID 2282960). Conditions: HepG2 Attagene cis-factorial SOX reporter, mRNA; actives raise or lower the signal. Summed up: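 HepG2 cells transiently transfected with multiple cis-regulated reporter units, then dosed for 24 h. Reporter mRNA quantified by RT-PCR, fluorescent labelling, HpaI digestion and capillary electrophoresis; bidirectional fit versus DMSO.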

The target in test [7] is Transcription factor Sp1 (Homo sapiens) (UniProt P08047). Description: ATG_Sp1_CIS: Attagene CIS-FACTORIAL HepG2 Assay for human Specificity Protein 1 (Sp1) (AID 2282961). The settings on record: HepG2 Sp1 cis-reporter transcription, actives raise or lower the signal. Summed up:
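HepG2 cells transiently transfected with multiplexed cis-regulated reporter constructs, chemical exposure 24 h. Reporter mRNA quantified by RT-PCR with capillary electrophoresis; bidirectional fit relative to DMSO.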

The nature of test [8]: ATG_SREBP_CIS: Attagene CIS-FACTORIAL HepG2 Assay for human Sterol Regulatory Element Binding (SREBP) (AID 2282962). The settings on record: HepG2 Attagene cis-factorial SREBP reporter, mRNA; actives raise or lower the signal. Summed up: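 mRNA induction of transfected cis-promoter reporters in HepG2 cells, 24 h post-dose. Detection: RT-PCR with 6-FAM-labelled products, HpaI digest, capillary electrophoresis. DMSO served as negative control and baseline.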

Test [9] deals with Signal transducer and activator of transcription 3 (Homo sapiens) (UniProt P40763). Put plainly: ATG_STAT3_CIS: Attagene CIS-FACTORIAL HepG2 Assay for human Signal Transducer and Activator of Transcription 3 (STAT3) (AID 2282963). Conditions: HepG2, Attagene cis-factorial STAT3 reporter transcription; actives raise or lower the signal. Summed up:
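Transcript-level reporter assay. HepG2 transient MRTU transfection, 24 h exposure, fluorescence detection after RT-PCR and CE; DMSO baseline.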

Test [10] in a line: ATG_TA_CIS: Attagene CIS-FACTORIAL HepG2 Assay for human TA Basal Promoter (AID 2282964). Conditions: HepG2 Attagene CIS-factorial TA basal promoter reporter; actives raise or lower the signal. Summed up:
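HepG2 cells transiently transfected with multiple reporter units under cis promoter elements, reporting endogenous transcription factor activity; this endpoint tracks the TA basal promoter as background control. Reporter mRNA after 24 h dosing measured by RT-PCR/capillary electrophoresis; bidirectional fits versus DMSO.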

Sequence of Transcription factor Sp1 (Homo sapiens) (P08047 whole entry, looked up): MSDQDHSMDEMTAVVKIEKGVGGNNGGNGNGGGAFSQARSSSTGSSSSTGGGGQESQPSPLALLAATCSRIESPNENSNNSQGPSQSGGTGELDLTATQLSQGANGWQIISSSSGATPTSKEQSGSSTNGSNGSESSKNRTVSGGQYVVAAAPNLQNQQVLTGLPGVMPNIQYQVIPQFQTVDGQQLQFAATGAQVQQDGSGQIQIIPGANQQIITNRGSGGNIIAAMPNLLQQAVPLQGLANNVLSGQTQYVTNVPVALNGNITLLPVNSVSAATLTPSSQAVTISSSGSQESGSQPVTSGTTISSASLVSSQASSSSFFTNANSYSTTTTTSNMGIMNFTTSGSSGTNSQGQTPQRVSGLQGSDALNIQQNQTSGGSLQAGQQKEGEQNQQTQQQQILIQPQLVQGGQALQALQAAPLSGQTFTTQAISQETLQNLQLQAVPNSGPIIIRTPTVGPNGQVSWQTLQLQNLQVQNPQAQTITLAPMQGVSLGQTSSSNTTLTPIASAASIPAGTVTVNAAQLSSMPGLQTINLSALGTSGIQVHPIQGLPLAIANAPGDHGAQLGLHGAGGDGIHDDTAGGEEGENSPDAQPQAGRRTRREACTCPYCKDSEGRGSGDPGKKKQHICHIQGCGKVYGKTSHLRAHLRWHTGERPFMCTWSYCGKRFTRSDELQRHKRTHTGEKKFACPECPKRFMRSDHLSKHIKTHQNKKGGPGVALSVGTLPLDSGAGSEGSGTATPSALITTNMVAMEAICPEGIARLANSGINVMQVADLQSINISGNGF
Sequence of Signal transducer and activator of transcription 3 (Homo sapiens) (P40763 whole entry, looked up): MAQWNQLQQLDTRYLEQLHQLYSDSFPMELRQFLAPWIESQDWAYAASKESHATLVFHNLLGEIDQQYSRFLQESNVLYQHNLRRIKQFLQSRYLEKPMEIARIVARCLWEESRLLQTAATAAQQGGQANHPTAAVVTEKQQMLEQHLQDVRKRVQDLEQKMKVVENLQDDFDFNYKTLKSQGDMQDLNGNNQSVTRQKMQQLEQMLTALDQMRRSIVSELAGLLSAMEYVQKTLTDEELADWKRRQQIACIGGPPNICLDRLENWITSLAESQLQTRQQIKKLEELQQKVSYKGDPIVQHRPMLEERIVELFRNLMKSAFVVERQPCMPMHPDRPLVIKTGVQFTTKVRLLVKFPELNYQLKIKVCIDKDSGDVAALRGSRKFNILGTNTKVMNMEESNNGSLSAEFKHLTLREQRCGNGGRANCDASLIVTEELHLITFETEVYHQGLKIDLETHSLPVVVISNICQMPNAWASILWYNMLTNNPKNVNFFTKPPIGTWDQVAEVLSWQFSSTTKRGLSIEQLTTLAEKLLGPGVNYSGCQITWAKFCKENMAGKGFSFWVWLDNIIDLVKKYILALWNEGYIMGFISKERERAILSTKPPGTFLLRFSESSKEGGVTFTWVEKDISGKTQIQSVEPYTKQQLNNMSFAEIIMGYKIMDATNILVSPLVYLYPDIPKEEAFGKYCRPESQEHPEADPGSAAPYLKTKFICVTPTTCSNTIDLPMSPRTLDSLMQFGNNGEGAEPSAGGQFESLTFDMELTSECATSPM
Sequence of Paired box protein Pax-6 (Homo sapiens) (P26367 whole entry, looked up): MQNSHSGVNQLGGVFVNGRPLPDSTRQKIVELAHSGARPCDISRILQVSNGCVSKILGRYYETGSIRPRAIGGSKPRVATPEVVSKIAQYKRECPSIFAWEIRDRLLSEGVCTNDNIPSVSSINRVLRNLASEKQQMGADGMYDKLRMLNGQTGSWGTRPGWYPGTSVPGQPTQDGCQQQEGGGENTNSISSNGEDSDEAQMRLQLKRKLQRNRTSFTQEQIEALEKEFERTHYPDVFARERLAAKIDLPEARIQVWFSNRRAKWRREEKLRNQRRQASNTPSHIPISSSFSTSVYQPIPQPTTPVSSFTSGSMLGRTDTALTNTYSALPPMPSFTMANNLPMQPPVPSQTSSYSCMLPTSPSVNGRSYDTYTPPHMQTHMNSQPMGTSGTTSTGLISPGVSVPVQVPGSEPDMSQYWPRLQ

As to `CCN(CC)C1CCCCC1`, the result in test [1], in [2], in test [3], in [4], in test [5] and in [6] was inactive. Further, the call in test [7], in test [8], in test [9] and in [10] was inactive.

With `COC(N)=O`, the result in test [1], in test [2], in test [3], in test [4], in [5] and in [7] was inactive. Further, the call in [8], in [9] and in [10] was inactive.

As to `c1ccc2c(c1)Nc1ccccc1S2`, the result in test [1], in test [2], in [4], in test [5], in test [7] and in [8] was inactive. Further, the compound was called inactive in test [9] and in [10]. Also, the AC50 in test [3] is 17.1 µM (active).

For `CCOC(=O)c1ccccc1C(=O)OCC`, the outcome in [1], in [2], in test [3], in [4], in test [5] and in test [6] was inactive. Moreover, the compound was classed as inactive in test [7], in test [8], in test [9] and in test [10].

As to `ClC(Cl)c1ccccc1`, the outcome in test [1], in [2], in test [3], in test [4], in test [5] and in test [7] was inactive. The compound was called inactive in [8], in test [9] and in test [10].

On to `Cc1cccc(N)c1`, for which the outcome in test [1], in test [2], in test [3], in test [4], in test [5] and in test [6] was inactive. The outcome in test [7], in [8], in test [9] and in [10] was inactive.

Take `CCC(C)(C)c1ccc(O)cc1`: the outcome in [2], in [5], in test [7], in test [9] and in test [10] was inactive. Also, the results for the AC50 in test [3] and in test [8] were 9.13 µM (active) and 20 µM (active), respectively.

For the compound `ClC(Cl)=C(c1ccc(Cl)cc1)c1ccccc1Cl`, the result in [1], in test [9] and in [10] was inactive. The AC50 in test [2] was 100 µM (active); in test [3], 2.77 µM (active); in [4] it was 55.3 µM (active); in [7], 27.3 µM (active); in test [8] it was 98.5 µM (active).

On to `CC(Cc1ccc(OCC(=O)O)cc1)NCC(O)c1csc(C(F)(F)F)n1` (stereo not drawn), for which the outcome in test [1], in [2], in [3], in [5], in [6] and in test [7] was inactive. Further, the outcome in test [8], in [9] and in [10] was inactive.

In the case of `Cc1ccc(N)cc1N`, the result in [1], in [2], in test [3], in test [4], in test [5] and in test [7] was inactive. Besides, the result in [8], in test [9] and in test [10] was inactive.

For `O=[N+]([O-])c1ccc(Cl)c(Cl)c1`, the result in test [1], in [2], in [4], in [5], in [7] and in test [8] was inactive. Also, the compound was called inactive in [9] and in test [10]. Besides, in test [3], the AC50 is 49.2 µM (active).

Take `O=P(OCC(Br)CBr)(OCC(Br)CBr)OCC(Br)CBr` (stereo not drawn): the outcome in test [1], in test [4], in test [6], in [7] and in [9] was inactive. Moreover, the AC50 in test [2] is 19.6 µM (active); in [3], 0.0674 µM (active); in test [8], 22.9 µM (active); in test [10], 11.8 µM (active).

Consider `NC(=O)C(F)(F)C(F)(F)F`, for which the outcome in test [1], in test [2], in [3], in test [4], in [5] and in test [7] was inactive. The compound was classed as inactive in [8], in [9] and in [10].

`O=P(Oc1ccccc1)(Oc1ccccc1)Oc1ccccc1`: the outcome in [1], in [4], in test [7] and in test [9] was inactive. The AC50 in [2] is 33.4 µM (active); in test [3], 8.63 µM (active); in [8] it was 16.7 µM (active); in [10], 42 µM (active).

As to `CC(C)(C)c1ccccc1OP(=O)(Oc1ccccc1)Oc1ccccc1`, the outcome in test [1], in test [2], in [4], in test [5], in [7] and in [9] was inactive. In addition, the result in test [10] was inactive. Besides, the AC50 was 0.576 µM (active) in [3] and 11.8 µM (active) in [8].

In the case of `ClC(Cl)(Cl)c1ccccc1`, the outcome in [1], in test [2], in test [5], in [7], in test [8] and in test [9] was inactive. The outcome in test [10] was inactive. In test [3], the concentration at half-maximal activity (AC50) is 62.9 µM (active).

As for `CCN(CC)c1ccccc1`, the compound was classed as inactive in [2], in test [3], in test [5], in test [6], in [7] and in test [8]. Also, the compound was called inactive in test [9] and in test [10].

Consider `O=S(=O)(c1ccc(O)cc1)c1ccc(O)cc1`, for which the result in test [1], in test [2], in [4], in test [6], in test [7] and in [8] was inactive. Besides, the compound was called inactive in [9] and in test [10]. Further, the AC50 in test [3] is 35.9 µM (active).

Turning to `Nc1ccc2ccccc2c1`, the result in test [1], in test [2], in test [3], in [5], in test [6] and in test [7] was inactive. The result in test [8], in test [9] and in test [10] was inactive.

With `O=C(O)C1C(C(=O)O)C2(Cl)C(Cl)=C(Cl)C1(Cl)C2(Cl)Cl` (stereo not drawn), the outcome in [1], in test [2], in [3], in test [5], in test [6] and in [7] was inactive. The result in test [8], in test [9] and in [10] was inactive.

Regarding `O=C(O)C(Cl)Cl`, the compound was called inactive in test [2], in test [3], in [4], in test [5], in test [7] and in [8]. Besides, the call in [9] and in [10] was inactive.

As to `OCC1CO1` (stereo not drawn), the compound was classed as inactive in test [2], in [3], in test [4], in [5], in test [6] and in test [7]. The outcome in [8], in test [9] and in test [10] was inactive.

Take `CCCCOCC1CO1` (stereo not drawn): the result in test [1], in test [2], in test [3], in [4], in [5] and in test [7] was inactive. In addition, the compound was classed as inactive in [8], in test [9] and in [10].

Regarding `COP(=O)(O)OC`, the result in [1], in test [2], in test [4], in test [5], in test [7] and in [8] was inactive. For the same compound, the call in test [9] and in test [10] was inactive. For the same compound, the AC50 in test [3] is 32.8 µM (active).

As for `CCOC(=O)c1ccccc1N`, the outcome in test [1], in test [2], in test [4], in test [5], in test [7] and in test [8] was inactive. Further, the compound was classed as inactive in test [9] and in test [10]. The AC50 in test [3] was 39.6 µM (active).

Consider `CC(C)(C)c1ccc(O)cc1`, for which the AC50 was 174 µM (active) in test [2]; 26 µM (active) in [3]; 175 µM (active) in test [6]; 175 µM (active) in test [7]; 26.8 µM (active) in [8]. Besides, the outcome in test [5], in [9] and in test [10] was inactive.

Turning to `CCOP(=S)(Oc1ccc([N+](=O)[O-])cc1)c1ccccc1` (stereo not drawn), the result in test [1], in test [2], in [4], in [6], in test [7] and in test [9] was inactive. In addition, the compound was classed as inactive in test [10]. Besides, the AC50 in [3] was 1.22 µM (active); in test [8], 27.2 µM (active).
